Data reported in PubChem BioAssay (Tox21).
Several values for one entry are separate records, joined by “and”; a condition that tells them apart may be missing. Equal entries are not always repeated. Records with an inconclusive call do not appear. More than one record can exist for a structure, and the calls need not agree. Activity calls are given as the source filed them. Calls come from the whole dose curve; as a rule, active = well fitted curve in the direction sought with a large enough effect in the repeat runs; inconclusive = weak or mixed curves; inactive = no such curve, though single readings can be large; an effect the other way counts as inactive or inconclusive.

How the values were obtained:
[1] = qHTS RealTime-Glo MT Cell Viability Assay in HepG2 cells - 40 hour (AID 1224870); note: nearly all actives have a fitted effect of over 50% in size; note: potency is the fitted concentration of half-maximal effect
Outline: (§1)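 HepG2 cells mixed with RealTime-Glo MT reagents (NanoLuc plus cell-permeant prosubstrate) were seeded at 600 cells/well, incubated 5 h at 37 C/5% CO2, then pinned with compounds in DMSO; nonlytic luminescence tracked viability during 40 h treatment.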

[2] = A CellTox Green Cytotoxicity Assay to monitor cytotoxicity in HEK293 cells - 40 hour (AID 1224871); note: nearly all actives have a fitted effect of over 45% in size; note: potency is the fitted concentration of half-maximal effect
Outline: (§2)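 Nonlytic real-time cytotoxicity: HEK293 + CellTox Green reagent plated, 5 h preincubation, pintool compound addition (23 nL in DMSO), 37 C for 40 h, fluorescence measured at successive time points.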

[3] = qHTS RealTime-Glo MT Cell Viability Assay in HEK293 cells - 16 hour (AID 1224872); note: nearly all actives have a fitted effect of over 50% in size; note: potency is the fitted concentration of half-maximal effect
Outline: (§3)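 Reads taken at 0, 8, 16, 24, 32 and 40 h from the same wells. HEK293 cells (600/well) carried RealTime-Glo reagents from seeding, with compound added after a 5 h settle at 37 C.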

[4] = qHTS RealTime-Glo MT Cell Viability Assay in HepG2 cells - 8 hour (AID 1224873); note: nearly all actives have a fitted effect of over 55% in size; note: potency is the fitted concentration of half-maximal effect
Outline: as §1

[5] = qHTS RealTime-Glo MT Cell Viability Assay in HEK293 cells - 40 hour (AID 1224874); details: RealTime-Glo luminescence; max response: stronger effect = lower value; note: nearly all actives have a fitted effect of over 50% in size; note: potency is the fitted concentration of half-maximal effect
Outline: (§4)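 Cells were seeded together with NanoLuc luciferase and a prosubstrate that viable cells reduce to a luciferase substrate. After a 5 h incubation at 37 C/5% CO2, compounds were added and luminescence was measured repeatedly during 40 h of treatment.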

[6] = A CellTox Green Cytotoxicity Assay to monitor cytotoxicity in HEK293 cells - 24 hour (AID 1224875); note: series mostly up to about 77 µM; nearly all actives have a fitted effect of over 45% in size
Outline: as §2

[7] = A CellTox Green Cytotoxicity Assay to monitor cytotoxicity in HepG2 cells - 16 hour (AID 1224876); note: nearly all actives have a fitted effect of over 45% in size; note: potency is the fitted concentration of half-maximal effect
Outline: (§5)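 Read-out is fluorescence of a cyanine dye excluded from live cells that stains DNA of dead HepG2 cells, with signal proportional to cytotoxicity. Plates were read at 0, 8, 16, 24, 32 and 40 h after compound addition.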

[8] = qHTS RealTime-Glo MT Cell Viability Assay in HepG2 cells - 32 hour (AID 1224877); note: nearly all actives have a fitted effect of over 55% in size; note: potency is the fitted concentration of half-maximal effect
Outline: (§6)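 HepG2 suspension premixed with RealTime-Glo reagents is plated at 600 cells per well and left 5 h at 37 C/5% CO2. Compounds in DMSO then go in, and bioluminescence reflecting viable cell number is recorded over 40 h.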

[9] = A CellTox Green Cytotoxicity Assay to monitor cytotoxicity in HepG2 cells - 24 hour (AID 1224878); note: nearly all actives have a fitted effect of over 45% in size; note: potency is the fitted concentration of half-maximal effect
Outline: as §5

[10] = A CellTox Green Cytotoxicity Assay to monitor cytotoxicity in HepG2 cells - 40 hour (AID 1224879); note: nearly all actives have a fitted effect of over 40% in size; note: potency is the fitted concentration of half-maximal effect
Outline: as §5

[11] = qHTS RealTime-Glo MT Cell Viability Assay in HEK293 cells - 0 hour (AID 1224880)
Outline: as §4

[12] = A CellTox Green Cytotoxicity Assay to monitor cytotoxicity in HEK293 cells - 32 hour (AID 1224881); note: nearly all actives have a fitted effect of over 40% in size; note: potency is the fitted concentration of half-maximal effect
Outline: as §2

[13] = A CellTox Green Cytotoxicity Assay to monitor cytotoxicity in HepG2 cells - 32 hour (AID 1224883); note: nearly all actives have a fitted effect of over 50% in size; note: potency is the fitted concentration of half-maximal effect
Outline: as §5

[14] = A CellTox Green Cytotoxicity Assay to monitor cytotoxicity in HEK293 cells - 8 hour (AID 1224884); note: nearly all actives have a fitted effect of over 35% in size; note: potency is the fitted concentration of half-maximal effect
Outline: as §2

[15] = qHTS RealTime-Glo MT Cell Viability Assay in HepG2 cells - 16 hour (AID 1224885); note: nearly all actives have a fitted effect of over 50% in size; note: potency is the fitted concentration of half-maximal effect
Outline: as §6

[16] = qHTS RealTime-Glo MT Cell Viability Assay in HEK293 cells - 24 hour (AID 1224886); note: nearly all actives have a fitted effect of over 50% in size; note: potency is the fitted concentration of half-maximal effect
Outline: as §3

[17] = qHTS RealTime-Glo MT Cell Viability Assay in HEK293 cells - 8 hour (AID 1224887); note: nearly all actives have a fitted effect of over 50% in size; note: potency is the fitted concentration of half-maximal effect
Outline: as §4

[18] = A CellTox Green Cytotoxicity Assay to monitor cytotoxicity in HEK293 cells - 16 hour (AID 1224888); note: nearly all actives have a fitted effect of over 35% in size
Outline: as §2

[19] = A CellTox Green Cytotoxicity Assay to monitor cytotoxicity in HepG2 cells - 0 hour (AID 1224882); note: nearly all actives have a fitted effect of over 35% in size
Outline: as §5

[20] = qHTS RealTime-Glo MT Cell Viability Assay in HepG2 cells - 0 hour (AID 1224889); note: nearly all actives have a fitted effect of over 50% in size
Outline: as §6
% is set by controls: 0 for no effect and ±100 for the full control effect.

O=[N+]([O-])c1cccc(Cl)c1
inactive: Potency [1] | Potency [2] | Potency [3] | Potency [4] | max response [5] 7.7% | Potency [6] | Potency [7] | Potency [8] | Potency [9] | Potency [10] | Potency [11] | Potency [12] | Potency [13] | Potency [14] | Potency [15] | Potency [16] | Potency [17] | Potency [18]

O=[N+]([O-])c1cc(N(CCO)CCO)ccc1NCCO
inactive: Potency [1] | Potency [2] | Potency [3] | Potency [4] | max response [5] 0.623% and 8.81% | Potency [6] | Potency [7] | Potency [8] | Potency [9] | Potency [10] | Potency [11] | Potency [12] | Potency [19] | Potency [13] | Potency [14] | Potency [15] | Potency [16] | Potency [17] | Potency [18]

Cc1ccc(C(=O)O)o1
inactive: Potency [1] | Potency [2] | Potency [3] | Potency [4] | max response [5] 2.67% and -10.1% | Potency [6] | Potency [7] | Potency [8] | Potency [9] | Potency [10] | Potency [11] | Potency [12] | Potency [13] | Potency [14] | Potency [15] | Potency [16] | Potency [17] | Potency [18] | Potency [20]

CN(C)c1cccc(O)c1
inactive: Potency [1] | Potency [2] | Potency [3] | Potency [4] | max response [5] -0.0652% and -21.5% | Potency [6] | Potency [7] | Potency [8] | Potency [9] | Potency [11] | Potency [12] | Potency [19] | Potency [13] | Potency [14] | Potency [15] | Potency [16] | Potency [17] | Potency [18]

COC(=O)c1ccc(C(=O)OC)cc1
active: Potency [5] 35.1 µM
19.8 µM (active) and inactive: Potency [13]
15.7 µM (active) and inactive: Potency [2]
35.1 µM (active) and inactive: Potency [3]
inactive: Potency [1] | Potency [4] | max response [5] 0.23% | Potency [6] | Potency [8] | Potency [11] | Potency [12] | Potency [19] | Potency [14] | Potency [15] | Potency [16] | Potency [17] | Potency [18] | Potency [20]
22.2 µM (active) and inactive: Potency [9] | Potency [10]

CCCCCCCCCCCCN
inactive: max response [5] 3.89% and -9.66% | Potency [11] | Potency [20]
inactive and 24.5 µM (active): Potency [8] | Potency [15]
inactive and 49 µM (active): Potency [2] | Potency [14]
inactive and 34.7 µM (active): Potency [1]
inactive and 19.5 µM (active): Potency [7] | Potency [9]
inactive and 43.6 µM (active): Potency [12]
inactive and 21.9 µM (active): Potency [4] | Potency [10] | Potency [13]
inactive and 38.9 µM (active): Potency [3] | Potency [16] | Potency [17]
active: Potency [5] 43.6 µM

Nc1cc(-c2ccncc2)c[nH]c1=O
inactive: Potency [1] | Potency [2] | Potency [3] | Potency [4] | max response [5] -8.6% and 7.61% | Potency [6] | Potency [7] | Potency [8] | Potency [9] | Potency [11] | Potency [12] | Potency [19] | Potency [13] | Potency [14] | Potency [15] | Potency [16] | Potency [17] | Potency [18] | Potency [20]

O=S(=O)(Oc1ccc(Cl)cc1Cl)c1ccccc1
inactive: Potency [1] | Potency [2] | Potency [3] | Potency [4] | max response [5] -21.1% | Potency [6] | Potency [8] | Potency [9] | Potency [10] | Potency [11] | Potency [12] | Potency [13] | Potency [14] | Potency [15] | Potency [16] | Potency [17] | Potency [18] | Potency [20]
active: Potency [5] 14 µM

O=C(Oc1ccccc1)c1ccc(O)cc1
inactive: Potency [1] | Potency [2] | Potency [3] | Potency [4] | max response [5] -21.6% and -15.5% | Potency [6] | Potency [7] | Potency [8] | Potency [9] | Potency [10] | Potency [11] | Potency [12] | Potency [19] | Potency [13] | Potency [14] | Potency [15] | Potency [16] | Potency [17] | Potency [18] | Potency [20]

CC(=O)Nc1ccc(C(=O)O)cc1
inactive: Potency [1] | Potency [2] | Potency [3] | Potency [4] | max response [5] 0.373% and -0.782% | Potency [6] | Potency [7] | Potency [8] | Potency [9] | Potency [10] | Potency [11] | Potency [12] | Potency [19] | Potency [13] | Potency [14] | Potency [15] | Potency [16] | Potency [17] | Potency [18] | Potency [20]

NC(=O)NNc1ccccc1
inactive: Potency [1] | Potency [2] | Potency [3] | Potency [4] | max response [5] 15.8% and 8.69% | Potency [6] | Potency [7] | Potency [8] | Potency [9] | Potency [11] | Potency [12] | Potency [19] | Potency [13] | Potency [14] | Potency [15] | Potency [16] | Potency [17] | Potency [18]

C[C@@H](O)[C@H]1C(=O)N2C(C(=O)O)=C(S[C@@H]3CN[C@H](C(=O)N(C)C)C3)[C@H](C)[C@H]12
inactive: Potency [1] | Potency [2] | Potency [3] | Potency [4] | max response [5] 2.43% and 4.85% | Potency [6] | Potency [7] | Potency [8] | Potency [9] | Potency [10] | Potency [11] | Potency [12] | Potency [13] | Potency [14] | Potency [15] | Potency [16] | Potency [17] | Potency [18] | Potency [20]
